Shown are actives, neighbours in structure and some others; about 0.64% of the full set was active somewhere.
PvdQ acylase – P. aeruginosa PvdQ acylase inhibition | purified PvdQ acylase, fluorescence plate reader | inhibition, % at 10 µM | hit rate 0.063% among 340,000 | AID 488965; in the data active means inhibition above about 30%, passing the limit was not always enough; inconclusive means no clear call, values can overlap the other calls;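 further: 0% = vehicle neutral wells and 100% = reference inhibitor wells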
Vif inh – blocks HIV Vif function. HEK293T cells, Vif self-association by quenched fluorescence, imaging, 24 h. inhibition, % at 7.49 µM. hit rate 0.35% among 340,000. AID 602346; in the data active means inhibition above about 50%, passing the limit was not always enough; inconclusive means no clear call, values can overlap the other calls; inactive means below about 31%
AI-2 QS modul – modulates the Vibrio harveyi AI-2 quorum sensing system; Vibrio harveyi JMH597 AI-2 luminescence/OD600 ratio, 9 h; hits give low values; strain lacks LuxN and CqsS sensors; 0 = neutral-control median; activity change, % at 7.5 µM; hit rate 0.4% among 300,000; AID 2094; in the data active means activity change below about -75%, passing the limit was not always enough; inconclusive means no clear call, values can overlap the other calls;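 further: luminescence divided by OD600 gain over 9 h not by final OD600 alone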
PDI inh – PDI (human) enzyme inhibition | inhibition, % at 10 µM | P07237 | hit rate 0.052% among 350,000 | PDI insulin aggregation turbidity, A650, 90 min;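 active means mean inhibition across replicates of 30% or more, whatever share of single replicates reach that level; inconclusive means mean inhibition below 30% while every single replicate reaches 30%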
Target sequence (P07237 whole entry, looked up): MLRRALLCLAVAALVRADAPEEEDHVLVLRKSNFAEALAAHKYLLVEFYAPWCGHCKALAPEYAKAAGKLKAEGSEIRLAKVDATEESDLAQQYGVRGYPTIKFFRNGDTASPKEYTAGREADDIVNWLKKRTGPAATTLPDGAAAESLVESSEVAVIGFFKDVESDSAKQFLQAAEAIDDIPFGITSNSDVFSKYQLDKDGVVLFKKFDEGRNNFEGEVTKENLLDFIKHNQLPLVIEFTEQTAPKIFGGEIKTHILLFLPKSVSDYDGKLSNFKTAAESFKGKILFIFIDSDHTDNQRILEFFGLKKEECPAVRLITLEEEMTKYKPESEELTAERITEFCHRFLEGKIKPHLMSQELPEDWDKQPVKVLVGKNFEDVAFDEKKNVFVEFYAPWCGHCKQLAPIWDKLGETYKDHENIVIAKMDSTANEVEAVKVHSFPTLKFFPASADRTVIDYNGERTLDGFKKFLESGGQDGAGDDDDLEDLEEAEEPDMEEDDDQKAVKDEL
ERp5 inh – ERp5 (human) disulfide isomerase inhibition; Q15084; ERp5 insulin aggregation, absorbance 650 nm, 90 min; inhibition, % at 9.99 µM; hit rate 0.05% among 350,000; AID 651711;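 active means mean replicate inhibition above about 25%, with every replicate also reaching it, limit read from the data, passing the limit was not always enough; inconclusive means only one of those two criteria met; inactive means neither criterion met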
JMH597 growth rt – retest Vibrio harveyi JMH597 growth inhibition | shares compounds with AI-2 QS modul | hit rate 1% among 750 | growth inhibition, % at 7.5 µM | OD600 absorbance, 9 h; lacks LuxN and CqsS sensors;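 active means every replicate shows growth inhibition above 50%; inconclusive means at least half, but not all, replicates pass that cutoff; inactive means fewer than half of replicates pass it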
BB721 const-QS lum – retest counter-screen: luminescence loss in constitutive-on quorum sensing strain BB721 | shares compounds with AI-2 QS modul | Vibrio harveyi BB721 luminescence, 9 h | inhibition, % at 7.5 µM | hit rate 95% among 750 | AID 2727;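 active means inhibition above about 80% in every replicate, not just on average, limit read from the data; inconclusive means at least half of replicates past the limit, but not all; inactive means fewer than half of replicates past the limit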
BB721 growth rt – retest: inhibitors of Vibrio harveyi BB721 growth; growth inhibition, % at 7.5 µM; shares compounds with AI-2 QS modul; hit rate 3% among 750; OD600 absorbance, 9 h;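 active means every replicate shows growth inhibition above 50%; inconclusive means at least half but not all replicates above 50% inhibition; inactive means under half of replicates above 50% inhibition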
AI-2 QS JMH597 – Vibrio harveyi AI-2 signaling luminescence modulation – JMH597 strain, confirmation | inhibition, % at 7.5 µM | Vibrio harveyi JMH597 AI-2 quorum sensing luminescence, 9 h; luxN and CqsS knockout, AI-2 only | AID 2736 | shares compounds with AI-2 QS modul | hit rate 97% among 750;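 active means every replicate shows more than 75% inhibition of signal versus neutral control wells; inconclusive means half to three quarters of replicates exceed 75% inhibition; inactive means fewer than half of replicates exceed 75% inhibition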
Numbers without * were called inactive; ? = inconclusive; · = no result given.

SMILES | PvdQ acylase | Vif inh | AI-2 QS modul | PDI inh | ERp5 inh | JMH597 growth rt | BB721 const-QS lum | BB721 growth rt | AI-2 QS JMH597
O=C(c1cc2cc(Cl)ccc2[nH]1)N1CCN(C(=O)c2ccco2)CC1 | -12.3 | -0.7 | -94.5* | 5.5 | 4.0 | 15.4 | 97.0* | 15.1 | 98.1*
O=C(NCc1ccccc1)c1cc2ccccc2o1 | -13.9 | 3.9 | -86.1* | 0.6 | · | -11.1 | 93.8* | -4.4 | 94.9*
C(=C\c1nc(-c2ccccc2)no1)/c1ccccc1 | -13.2 | -6.8 | -87.9* | 1.3 | -4.9 | 10.6 | 94.9* | 12.9 | 96.1*
C[C@@H]1CN([C@H](C)CO)C(=O)c2cccc(NS(=O)(=O)c3cn(C)cn3)c2O[C@H]1CN(C)C | · | · | · | · | 0.4 | · | · | · | ·
COc1ccc2nc(NNC(=O)C3COc4ccccc4O3)sc2c1 (stereo not given) | -10.8 | 24.4 | -85.4* | · | -0.7 | 28.4 | 91.9* | 22.5 | 94.9*
COc1ccc(CN2C[C@@H](C)[C@@H](OC)CN(C)C(=O)c3cc(NC(=O)C4CC4)ccc3OC[C@H]2C)cc1 | · | · | · | · | -2.2 | · | · | · | ·
COc1ccc2c3c(n(C)c2c1)[C@H](CO)N(C(=O)C1CCOCC1)CC31CCN(Cc2cccc(F)c2)CC1 | · | · | · | · | 4.4 | · | · | · | ·
CCS(=O)(=O)NCC[C@H]1CC[C@H](NC(=O)Cc2ccccn2)[C@H](CO)O1 | · | · | · | · | 3.0 | · | · | · | ·
CC(C)(C)c1ccc(OCC(=O)N2CCN(c3ncccn3)CC2)cc1 | 2.7 | -6.8 | -85.7* | -3.7 | · | 0.2 | 93.0* | 12.0 | 94.6*
Cc1noc(C)c1S(=O)(=O)Nc1ccc2c(c1)C(=O)N([C@H](C)CO)C[C@@H](C)[C@H](CN(C)Cc1ccc3c(c1)OCO3)OCCCC[C@@H](C)O2 | · | · | · | · | 6.0 | · | · | · | ·
CC(=O)Nc1ccc2c(c1)C(=O)N(C)[C@H]1CC[C@H](CC(=O)NCC3CC3)O[C@H]1CO2 | · | · | · | · | 11.1 | · | · | · | ·
CCCC1(c2ccccc2)NC(=O)N(CC(=O)Nc2cc(OC)cc(OC)c2)C1=O (stereo not given) | 7.3 | 2.1 | -80.6* | 11.5 | 2.3 | 7.2 | ? | -5.2 | 85.4*
NC(CCc1ccccc1)c1csc(Nc2ccc(C(=O)NCCO)cc2)n1 (stereo not given) | · | -4.5 | · | -5.8 | -0.7 | · | · | · | ·
O=C(COC(=O)c1ccco1)Nc1nc2ccccc2s1 | 2.9 | 9.2 | ? | 10.2 | · | -1.6 | 93.7* | 11.5 | 95.4*
CCCn1c(N)c(N(CCOC)C(=O)c2ccc(F)cc2F)c(=O)[nH]c1=O | -5.8 | -1.4 | 1.4 | 5.4 | -0.8 | · | · | · | ·
Cc1ccc(C(=O)OCC(=O)c2c[nH]c3ccccc23)cc1 | -8.8 | -2.1 | -78.8* | 1.5 | 1.7 | 1.3 | 77.1* | 13.5 | 85.6*
C[C@H](CO)N1C[C@H](C)[C@H](CN(C)Cc2ccc(Oc3ccccc3)cc2)Oc2cc(-c3ccncc3)ccc2S1(=O)=O | · | · | · | · | -4.0 | · | · | · | ·
C[C@H]1CN([C@@H](C)CO)C(=O)Cc2cc(NC(=O)Nc3ccc(F)cc3)ccc2O[C@@H]1CN(C)C(=O)Nc1ccccc1 | · | · | · | · | -5.9 | · | · | · | ·
O=C(C[C@H]1C=C[C@@H](NC(=O)c2cccc(F)c2)[C@@H](CO)O1)NCc1ccc(Oc2ccccc2)cc1 | · | · | · | · | 0.6 | · | · | · | ·
CN(C)S(=O)(=O)c1ccc(Oc2ccccc2)cc1 | 4.4 | 4.3 | -92.8* | -5.9 | · | -8.1 | 83.7* | -56.0 | 99.0*
Cc1c(C(=O)NCc2cccs2)oc2ccc(S(=O)(=O)N3CCOCC3)cc12 | -16.6 | 16.3 | 12.1 | 2.8 | · | · | · | · | ·
CC(=O)Nc1ccc(C(=O)OCc2ccc(Cl)cc2)cc1 | -1.0 | 4.8 | -90.7* | 2.3 | · | -11.9 | 96.9* | 57.8* | 95.8*
COc1ccccc1S(=O)(=O)N[C@@H]1CC[C@@H](CCNC(=O)C2CC2)O[C@H]1CO | · | · | · | · | 3.6 | · | · | · | ·
CO[C@H]1CN(C)C(=O)c2ccc(NC(=O)C3CCCC3)cc2OC[C@@H](C)N(CC2CC2)C[C@H]1C | · | · | · | · | -5.6 | · | · | · | ·
COc1ccccc1-c1cn(CC[C@H]2CC[C@H](NC(=O)c3ccccc3F)[C@H](CO)O2)nn1 | · | · | · | · | -2.6 | · | · | · | ·
SMILES | PvdQ acylase | Vif inh | AI-2 QS modul | PDI inh | ERp5 inh | JMH597 growth rt | BB721 const-QS lum | BB721 growth rt | AI-2 QS JMH597
COc1cc(NC(=O)CN2C(=O)NC(c3ccccc3)(c3ccccc3)C2=O)cc(OC)c1 | -20.5 | 4.0 | -89.1* | -3.4 | 2.8 | 36.3 | 22.0 | 14.1 | 43.6
O=C(COc1ncnc2ccccc12)Nc1cccc([N+](=O)[O-])c1 | -5.8 | 0.7 | -96.2* | 2.5 | 4.2 | -8.9 | 98.4* | -41.5 | 98.9*
Cc1cccc(S(=O)(=O)N2C[C@H]3[C@@H](c4ccccc42)[C@@H](CO)N3C(=O)c2ccccc2)c1 | · | · | · | · | -0.7 | · | · | · | ·
CCC(=O)N1CCCCN2[C@H](CO)[C@H](c3ccc(C#Cc4ccccc4F)cc3)[C@@H]2C1 | · | · | · | · | -0.2 | · | · | · | ·
COc1cccc(OCc2cc(/C=N/Nc3ccc(C(=O)O)cc3)ccc2OC)c1 | 9.7 | 2.5 | -84.0* | -2.7 | 0.9 | 18.8 | 92.2* | 5.1 | 95.2*
Cc1cccc(NC(=O)CN2C(=O)NC(Cc3ccccc3)C2=O)c1 (stereo not given) | -12.6 | 3.2 | ? | 7.1 | · | -14.8 | 85.0* | -22.4 | 88.8*
Cc1ccc(/C=N/NC(=O)CNC(=O)c2cccs2)cc1 | -3.6 | 6.7 | -90.3* | -1.5 | 7.8 | 2.4 | 96.8* | 11.5 | 97.2*
CC(C)=CC(=O)OCC(=O)Nc1cccc([N+](=O)[O-])c1 | -1.1 | 17.7 | -89.4* | 4.6 | -4.6 | 11.4 | 94.8* | 4.1 | 97.0*
CC1(c2ccc(OC(F)F)cc2)NC(=O)N(CC(=O)Nc2ccc3c(c2)OCO3)C1=O (stereo not given) | -2.6 | -8.0 | -94.3* | 0.2 | · | -4.1 | 95.8* | -11.0 | 97.4*
O=C(C[C@@H]1CC[C@@H]2[C@H](COC[C@H](O)CN2CC2CCCC2)O1)NCC1CC1 | · | · | · | · | -2.5 | · | · | · | ·
Cc1occc1C(=O)NNC(=O)Nc1ccc(Cl)c(Cl)c1 | -11.4 | -11.2 | -86.3* | -0.8 | 2.2 | 15.8 | 93.4* | 5.3 | 93.8*
O=C(NCCc1ccco1)c1cc(COc2cccc(C(F)(F)F)c2)on1 | -5.7 | -4.5 | -84.2* | 3.7 | -1.5 | 30.9 | 82.3* | -194.7 | 92.3*
O=C(c1cc2cc(Cl)ccc2[nH]1)N1CCN(c2ccccc2F)CC1 | -13.7 | -1.1 | 15.2 | -4.9 | 1.5 | · | · | · | ·
C[C@H](CO)N1C[C@H](C)[C@@H](CN(C)C(=O)NC2CCCC2)Oc2ncc(Br)cc2C1=O | · | · | · | · | 6.4 | · | · | · | ·
CC1(c2ccccc2)NC(=O)N(CC(=O)Nc2ccc3c(c2)OCO3)C1=O (stereo not given) | -0.9 | 1.9 | -94.7* | 0.0 | -9.5 | -9.9 | 96.4* | -14.2 | 98.0*
O=C(Cc1ccccn1)N1CC(=O)N2[C@H](CO)[C@@H](c3ccc(C#CC4CCCCC4)cc3)[C@@H]2C1 | · | · | · | · | 2.8 | · | · | · | ·
CC(C)(C)C(=O)Cn1nnc(-c2ccc(C(F)(F)F)cc2)n1 | -12.2 | 4.1 | -79.6* | -2.7 | -8.2 | -30.4 | 90.1* | -0.7 | 93.1*
COc1ccc(-c2cc3nc[nH]c(=O)c3s2)cc1 | -10.4 | 20.5 | -1.5 | -2.9 | · | · | · | · | ·
